According to PubChem BioAssay (Tox21):
Several values for one entry are separate records, joined by “and”; a condition that tells them apart may be missing. Identical values can stand only once. Inconclusive results are not listed. Where a call stands in place of a potency, no number is given. More than one record can exist for a structure, and the calls need not agree. Activity calls are given as the source filed them. Unless noted, calls come from the whole dose curve.

Columns and labels:
[1] = Nuclear factor erythroid 2-related factor 2/antioxidant responsive element (Nrf2/ARE) small molecule agonists: luciferase reporter gene qHTS assay in human keratinocytes (AID 1919969); note: nearly all actives have a fitted effect of over 35% in size; note: potency is the fitted concentration of half-maximal effect
[2] = biological target: Gonadotropin-releasing hormone receptor (Homo sapiens) (UniProt P30968); assay: Human gonadotropin-releasing hormone receptor (GnRHR) small molecule agonists, calcium flux assay in GnRHR-HEK293 cells (AID 1920063); note: nearly all actives have a fitted effect of over 35% in size
Summary of the method: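 HEK293 cells stably expressing human GnRHR were plated 18 h at 37 °C, loaded with calcium dye 1 h at 37 °C, then given compound in agonist mode; fluorescence (Ex/Em 480/540) read kinetically for 3 min at 1 s intervals.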

[3] = biological target: KiSS-1 receptor (Homo sapiens) (UniProt Q969F8); assay: Human kisspeptin (KISS1R) small molecule agonists, calcium flux assay in KISS1R-HEK293 cells (AID 1920064; active = well fitted activation curve with a large enough effect in the repeat runs)
Summary of the method: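 HEK293 cells stably expressing human KISS1R were plated 18 h at 37 °C, loaded with calcium dye for 1 h at 37 °C, then given compound by pin tool. Fluorescence (Ex/Em 480/540) was read kinetically for 3 min.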

[4] = G protein-coupled receptor (GPCR) small molecule agonists, calcium flux assay: HEK293 wild type cell line counter screen (AID 1920065)
Summary of the method: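 Cells were plated and cultured 18 h at 37 C/5% CO2, then loaded with calcium dye for 1 h at 37 C. Compounds in DMSO were pin-transferred in agonist mode, and fluorescence (Ex/Em 480/540) was read kinetically for 3 min at 1 s intervals.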

[5] = p53 small molecule agonists, cell-based qHTS assay with human liver microsomes: qHTS cell viability counter screen (AID 1963579); note: nearly all actives have a fitted effect of over 45% in size
Summary of the method: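 Metabolic activation used human liver microsomes and NADPH, both 0.5 mg/mL final, over 16 hours at 37 C on p53RE-bla cells (4,000/well). Cytotoxicity measured by CellTiter-Glo luminescence, 30 min at room temperature.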

[6] = p53 small molecule agonists, cell-based qHTS assay with rat liver microsomes: qHTS cell viability counter screen (AID 1963580); note: nearly all actives have a fitted effect of over 45% in size
Summary of the method: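 p53RE-bla HCT-116 cells were exposed 16 h at 37 C to compounds with rat liver microsomes (0.5 mg/mL) and NADPH (0.5 mg/mL). Viability was measured in the same wells as ATP content by CellTiter-Glo luminescence.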

[7] = p53 small molecule agonists, cell-based qHTS assay: qHTS cell viability counter screen (AID 1963581); note: nearly all actives have a fitted effect of over 45% in size
Summary of the method: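 p53RE-bla HCT-116 cells were exposed to compounds for 16 h at 37 C; after the beta-lactamase FRET read in the same wells, CellTiter-Glo was added and luminescence (intracellular ATP) read after 30 min at room temperature.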

[8] = biological target: 5-hydroxytryptamine receptor 2A (Homo sapiens) (UniProt P28223); assay: 5-hydroxytryptamine receptor 2A (HTR2A) small molecule antagonists, cell-based qHTS assay (AID 1963586); note: nearly all actives have a fitted effect of over 45% in size
Summary of the method: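 Antagonist-mode intracellular calcium assay: DOI (4 nM) added after 5 min compound pre-incubation at room temperature to dye-loaded HTR2A-CHO cells. Fluorescence followed for 3 min, sampled every second.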

[9] = biological target: Muscarinic acetylcholine receptor M1 (Homo sapiens) (UniProt P11229); assay: Cholinergic receptor muscarinic 1 (CHRM1) small molecule antagonists, cell-based qHTS assay (AID 1963588); note: nearly all actives have a fitted effect of over 40% in size
Summary of the method: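 CHRM1-CHO calcium-flux assay, antagonist mode. Cells were seeded 18 h, dye-loaded 1 h at 37 C and given compound for 5 min at RT, then acetylcholine was added at 50nM. FDSS fluorescence was read 3 min; 15 concentrations, three runs.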

[10] = biological target: Muscarinic acetylcholine receptor M1 (Homo sapiens) (UniProt P11229); assay: Cholinergic receptor muscarinic 1 (CHRM1) small molecule agonists, cell-based qHTS assay (AID 1963589); note: nearly all actives have a fitted effect of over 35% in size
Summary of the method: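 CHO cells stably expressing human CHRM1, seeded 18 h at 37 C/5% CO2, dye-loaded 1 h at 37 C, then given compound in agonist mode; intracellular calcium fluorescence read kinetically at 1 s intervals. Fifteen concentrations, three independent runs.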

[11] = cAMP Responsive Elements (CRE) small molecule agonists, cell-based qHTS assay (AID 1963590)
Summary of the method: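 CRE-bla HEK 293T cells in DMEM with 10% dialyzed FBS, NEAA, pyruvate and 25 mM HEPES were plated 18 h at 37 C/5% CO2, then exposed to compounds in DMSO for 3 h before LiveBLAzer B/G FRET substrate addition.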

[12] = cAMP Responsive Elements (CRE) small molecule antagonists, cell-based qHTS assay (AID 1963591; active = well fitted inhibition curve with a large enough effect in the signal ratio in the repeat runs, not every such curve was filed as active; the % refers to the signal ratio)
Summary of the method: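 CRE-bla HEK293T cells were plated 18 h at 37 °C/5% CO2, pinned with compound in DMSO, then stimulated with NKH477 at 0.25 uM final for 3 h. LiveBLAzer B/G FRET substrate was added and plates incubated 2 h at room temperature.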

[13] = biological target: Beta-2 adrenergic receptor (Homo sapiens) (UniProt P07550); assay: Adrenergic beta2 receptor (ADRB2) small molecule antagonists, cell-based qHTS assay (AID 1963592); note: series mostly up to about 92 µM; nearly all actives have a fitted effect of over 50% in size
Summary of the method: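 Cells (CHO, stable ADRB2 overexpression) incubated 18-20hr at 37C; compounds added from DMSO; agonist mix (1nM isoproterenol, 100uM IBMX, 25uM Ro-20-1724) added; 0.5hr RT; d2-cAMP and anti-cAMP-cryptate added; 1hr RT; 665/615 nm read.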

[14] = biological target: Beta-2 adrenergic receptor (Homo sapiens) (UniProt P07550); assay: Adrenergic beta2 receptor (ADRB2) small molecule agonists, cell-based qHTS assay (AID 1963593);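 note: CHO cells stably overexpressing human ADRB2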
Summary of the method: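 CHO cells stably over-expressing ADRB2 were plated overnight at 37C, then dosed with compounds plus a stimulation mix containing 100uM IBMX and 25uM Ro-20-1724 for 0.5hr at room temperature. cAMP was measured by HTRF competition, 1hr.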

[15] = biological target: D(2) dopamine receptor (Homo sapiens) (UniProt P14416); assay: Dopamine D2 receptor (DRD2) small molecule agonists, cell-based qHTS assay (AID 1963594); note: nearly all actives have a fitted effect of over 35% in size
Summary of the method: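 HEK293 cells stably expressing human DRD2, pre-treated with PDE inhibitor Ro20-1724 (0.1 mM final) and compound 10 min at room temperature, then stimulated with NKH477 (200nM […]) for 30 min. cAMP read by HTRF (665/620 nm).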

[16] = biological target: D(2) dopamine receptor (Homo sapiens) (UniProt P14416); assay: Dopamine D2 receptor (DRD2) small molecule antagonists, cell-based qHTS assay (AID 1963595; active = well fitted inhibition curve with a large enough effect in the signal ratio in the repeat runs, with a control signal flat; the % refers to the signal ratio)
Summary of the method: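 In this cell-based antagonist screen, compounds act for 10 min at room temperature before a 30 min challenge with 12 nM quinpirole and 200 nM NKH477. cAMP is quantified by HTRF competition in DRD2-HEK293 cells containing 0.1 mM Ro20-1724.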

[17] = biological target: 5-hydroxytryptamine receptor 2A (Homo sapiens) (UniProt P28223); assay: 5-hydroxytryptamine receptor 2A (HTR2A) small molecule agonists, cell-based qHTS assay (AID 1963587); note: nearly all actives have a fitted effect of over 30% in size
Summary of the method: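 CHO cells stably expressing human HTR2A, plated 18 h, loaded with calcium dye 1 h at 37 C. Agonist mode: compounds added and intracellular calcium fluorescence recorded kinetically for 2 min at 1 sec intervals.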

[18] = p53 small molecule agonists, cell-based qHTS assay with human liver microsomes (AID 1963577);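 note: p53 response element beta-lactamase reporter cells with liver microsomes plus NADPH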
Summary of the method: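 With metabolic activation: human liver microsomes (0.5 mg/mL final) plus NADPH (0.5 mg/mL final) added alongside compounds to p53RE-bla cells; 16 h 37 C exposure; beta-lactamase read by LiveBLAzer fluorescence.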

[19] = p53 small molecule agonists, cell-based qHTS assay (AID 1963582; active = well fitted activation curve with a large enough effect in the signal ratio in the repeat runs, not every such curve was filed as active; the % refers to the signal ratio; note: potency is the fitted concentration of half-maximal effect)
Summary of the method: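 p53RE-bla beta-lactamase reporter cells rested 5 h at 37 C/5% CO2, then received compounds in DMSO by pin transfer and were incubated 16 h at 37 C. LiveBLAzer B/G FRET substrate was loaded for 2 h at room temperature before fluorescence reading.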

[20] = p53 small molecule agonists, cell-based qHTS assay with rat liver microsomes (AID 1963578)
Summary of the method: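 Metabolic activation by rat liver microsomes and NADPH, each 0.5 mg/mL final, added right after compounds to p53RE-bla reporter cells (4,000/well, plated 5 h earlier). 16 h at 37 C, then LiveBLAzer substrate for 2 h at room temperature in the dark; fluorescence read-out.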

Sequence of 5-hydroxytryptamine receptor 2A (Homo sapiens) (P28223 whole entry, looked up): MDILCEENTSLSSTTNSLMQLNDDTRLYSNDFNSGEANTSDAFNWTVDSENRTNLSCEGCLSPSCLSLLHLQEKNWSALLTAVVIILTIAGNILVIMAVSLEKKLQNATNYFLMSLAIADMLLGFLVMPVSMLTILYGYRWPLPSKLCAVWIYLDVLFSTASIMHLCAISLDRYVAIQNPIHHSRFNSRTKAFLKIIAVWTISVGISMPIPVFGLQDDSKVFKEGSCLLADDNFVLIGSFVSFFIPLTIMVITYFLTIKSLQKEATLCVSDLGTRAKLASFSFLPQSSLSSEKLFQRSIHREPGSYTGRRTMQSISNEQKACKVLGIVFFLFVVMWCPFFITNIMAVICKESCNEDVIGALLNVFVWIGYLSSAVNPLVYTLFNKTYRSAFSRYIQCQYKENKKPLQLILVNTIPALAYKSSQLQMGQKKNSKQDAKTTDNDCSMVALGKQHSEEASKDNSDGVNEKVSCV
Sequence of KiSS-1 receptor (Homo sapiens) (Q969F8 whole entry, looked up): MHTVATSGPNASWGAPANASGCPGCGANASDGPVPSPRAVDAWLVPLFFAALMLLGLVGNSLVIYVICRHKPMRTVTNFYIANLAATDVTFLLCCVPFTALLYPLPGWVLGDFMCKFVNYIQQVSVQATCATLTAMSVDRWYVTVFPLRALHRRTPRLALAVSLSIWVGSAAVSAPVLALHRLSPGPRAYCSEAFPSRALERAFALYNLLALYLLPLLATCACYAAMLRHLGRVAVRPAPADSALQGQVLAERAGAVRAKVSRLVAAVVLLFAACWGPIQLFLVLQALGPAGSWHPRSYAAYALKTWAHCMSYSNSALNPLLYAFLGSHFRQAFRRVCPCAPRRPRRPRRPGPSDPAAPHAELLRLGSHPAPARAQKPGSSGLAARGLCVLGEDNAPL
Sequence of Muscarinic acetylcholine receptor M1 (Homo sapiens) (P11229 whole entry, looked up): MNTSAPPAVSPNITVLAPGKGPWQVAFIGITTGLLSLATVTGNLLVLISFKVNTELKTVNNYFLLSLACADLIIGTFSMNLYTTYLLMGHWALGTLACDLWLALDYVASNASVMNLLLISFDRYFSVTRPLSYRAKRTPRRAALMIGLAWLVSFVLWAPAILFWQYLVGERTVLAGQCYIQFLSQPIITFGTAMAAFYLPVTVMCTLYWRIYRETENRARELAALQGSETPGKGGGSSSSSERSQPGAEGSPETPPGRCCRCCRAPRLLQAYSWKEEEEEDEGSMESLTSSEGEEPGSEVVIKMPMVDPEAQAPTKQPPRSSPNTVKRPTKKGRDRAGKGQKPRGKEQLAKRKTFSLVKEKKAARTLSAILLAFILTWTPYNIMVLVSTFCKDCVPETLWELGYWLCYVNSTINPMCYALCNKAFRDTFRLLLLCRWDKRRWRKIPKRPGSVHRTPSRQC
Sequence of Gonadotropin-releasing hormone receptor (Homo sapiens) (P30968 whole entry, looked up): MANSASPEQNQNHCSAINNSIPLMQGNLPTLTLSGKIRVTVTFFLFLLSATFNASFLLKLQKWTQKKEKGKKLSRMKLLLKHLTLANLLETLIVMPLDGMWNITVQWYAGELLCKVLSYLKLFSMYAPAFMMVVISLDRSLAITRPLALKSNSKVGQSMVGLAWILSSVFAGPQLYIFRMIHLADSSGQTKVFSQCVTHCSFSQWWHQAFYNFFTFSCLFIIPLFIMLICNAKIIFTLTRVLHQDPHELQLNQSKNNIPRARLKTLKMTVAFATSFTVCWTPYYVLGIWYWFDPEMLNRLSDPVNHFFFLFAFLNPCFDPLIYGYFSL
Sequence of Beta-2 adrenergic receptor (Homo sapiens) (P07550 whole entry, looked up): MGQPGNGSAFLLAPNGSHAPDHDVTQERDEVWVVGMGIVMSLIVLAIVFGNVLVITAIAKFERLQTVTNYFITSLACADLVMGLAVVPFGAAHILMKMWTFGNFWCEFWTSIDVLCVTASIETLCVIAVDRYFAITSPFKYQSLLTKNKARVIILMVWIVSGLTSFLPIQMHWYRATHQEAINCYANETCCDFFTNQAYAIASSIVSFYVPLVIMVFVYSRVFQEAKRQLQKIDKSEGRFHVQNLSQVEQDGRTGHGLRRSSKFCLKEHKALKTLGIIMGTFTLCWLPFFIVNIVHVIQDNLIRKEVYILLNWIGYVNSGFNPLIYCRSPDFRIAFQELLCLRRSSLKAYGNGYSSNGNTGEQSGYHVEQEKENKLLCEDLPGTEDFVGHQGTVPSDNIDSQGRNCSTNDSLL
Sequence of D(2) dopamine receptor (Homo sapiens) (P14416 whole entry, looked up): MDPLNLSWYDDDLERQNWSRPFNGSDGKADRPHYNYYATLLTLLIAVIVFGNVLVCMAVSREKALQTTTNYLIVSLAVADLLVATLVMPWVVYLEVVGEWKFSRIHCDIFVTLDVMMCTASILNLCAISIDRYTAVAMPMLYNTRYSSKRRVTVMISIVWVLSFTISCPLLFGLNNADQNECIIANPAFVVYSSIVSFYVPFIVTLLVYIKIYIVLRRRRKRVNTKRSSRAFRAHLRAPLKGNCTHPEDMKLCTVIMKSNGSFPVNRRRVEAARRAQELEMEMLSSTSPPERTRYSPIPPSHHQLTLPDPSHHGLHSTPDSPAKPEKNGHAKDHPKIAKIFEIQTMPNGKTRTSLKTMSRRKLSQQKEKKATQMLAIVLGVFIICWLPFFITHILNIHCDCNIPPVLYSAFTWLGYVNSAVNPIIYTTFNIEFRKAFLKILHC

SMILES	Potency [1]	Potency [2]	Potency [3]	Potency [4]	Potency [5]	Potency [6]	Potency [7]	Potency [8]	Potency [9]	Potency [10]	Potency [11]	Potency [12]	Potency [13]	Potency [14]	Potency [15]	Potency [16]	Potency [17]	Potency [18]	Potency [19]	Potency [20]
CN(C)c1nc(=O)n(C2CCCCC2)c(=O)n1C	inactive	inactive	inactive	inactive	inactive	inactive	inactive	inactive	inactive	inactive	inactive	inactive	inactive	inactive	inactive	inactive				
C=CCc1ccc(OC)cc1	inactive	inactive	inactive	inactive		inactive	inactive	inactive	inactive	inactive	inactive		inactive		inactive	inactive				
O=C(O)CF	inactive	inactive	inactive	inactive	inactive		inactive	inactive	inactive	inactive	inactive	inactive	inactive		inactive	inactive	inactive			
Cc1cc(Cl)ccc1N=CN(C)C		inactive	inactive	inactive	inactive	inactive	inactive	inactive	inactive	inactive	inactive	inactive	inactive	inactive	inactive	inactive	inactive	inactive	inactive	
CNC(=O)CSP(=S)(OC)OC	inactive	inactive	inactive	inactive		inactive	inactive	inactive	inactive	inactive	inactive	inactive	inactive	inactive	inactive	inactive	inactive			
C[N+](C)(C)CC(=O)[O-]	inactive	inactive	inactive	inactive	inactive	inactive	inactive		inactive	inactive	inactive	inactive		inactive	inactive	inactive	inactive			
CC(C)c1ccc(OP(=O)(Oc2ccc(C(C)C)cc2)Oc2ccc(C(C)C)cc2)cc1	61.6 µM (active) and inactive and 30.6 µM (active)	inactive	inactive	inactive	inactive	inactive	inactive	inactive	inactive	inactive		inactive			inactive		inactive			
Clc1ccc(Cl)c(Cl)c1		inactive	inactive	inactive	inactive	inactive	inactive	inactive	inactive	inactive		inactive	inactive	inactive	inactive	inactive		inactive	inactive	inactive
CCCCOC(=O)CCC(=O)OCCCC	inactive		inactive	inactive	inactive	inactive	inactive	inactive		inactive	inactive	inactive	inactive		inactive	inactive	inactive	inactive	inactive	inactive
COC(=O)Nc1nc2ccccc2[nH]1		inactive	inactive	inactive	inactive	inactive		inactive	inactive	inactive	inactive		inactive	inactive	inactive	inactive	inactive		9.13 µM (active)	inactive
CNC(C)(C)Cc1ccccc1		inactive		inactive	inactive	inactive	inactive	inactive	inactive	inactive	inactive	inactive			inactive	inactive	inactive	inactive	inactive	inactive
COC(=O)c1cncn1C(C)c1ccccc1 (centres undefined)		inactive	inactive	inactive	inactive	inactive	inactive	inactive	inactive		inactive	inactive	inactive	inactive	inactive	inactive		inactive	inactive	inactive
